According to ChEMBL document CHEMBL4513145, “CO-ADD screening of Biotechnology Research Centre (C.R.B.t) (Algeria) compounds”:
Values joined by “and” are separate entries in the source; they are usually repeats but may differ in a detail not shown here. Identical values can stand only once. Entries with a potency or affinity are not part of this list.

Legend:
Staphylococcus aureus = settings: Concentration 32 ug.mL-1, ASSAY_TEST Inhibition of Bacterial Growth, detection method Absorption (OD600), MEDIA CAMHB, plate type 384well, NBS, CORNING #3640, time 18 hr
Escherichia coli = settings: Concentration 32 ug.mL-1, ASSAY_TEST Inhibition of Bacterial Growth, detection method Absorption (OD600), MEDIA CAMHB, plate type 384well, NBS, CORNING #3640, time 18 hr

Which results are given for CCCCCCCC1CN(S(=O)(=O)c2ccc(C)cc2)N(C(=O)OC(C)(C)C)C1=O (configuration not stated)?
Inhibition (Staphylococcus aureus): 0.71%; Inhibition (Escherichia coli): -11.74%

What does the source list for CC(C)(C)OC(=O)N1C(O)C2CCCC2N1S(=O)(=O)c1ccc([N+](=O)[O-])cc1 (configuration not stated)?
Inhibition (Staphylococcus aureus): -6.71%; Inhibition (Escherichia coli): -4.07%

What does the source list for O=C(OCc1ccccc1)N1CC(Cc2ccccc2)C(O)O1 (configuration not stated)?
Inhibition (Staphylococcus aureus): 13.58%; Inhibition (Escherichia coli): -3.12%

For CC1C(O)N(C(=O)OC(C)(C)C)N(S(=O)(=O)c2ccc([N+](=O)[O-])cc2)C1C (configuration not stated), which Inhibition (Staphylococcus aureus) is on record?
Its Inhibition is 14.48%.

And the Inhibition (Escherichia coli)?
The Inhibition was -1.81%.

Which Inhibition (Staphylococcus aureus) does the source give for CCCCCCCC1CN(S(=O)(=O)c2ccc(C)cc2)N(S(=O)(=O)c2ccc(C)cc2)C1O (configuration not stated) here?
The Inhibition was 7.71%.

And the Inhibition (Escherichia coli)?
The Inhibition was -1.55%.

What does the source list for CC1CN(S(=O)(=O)c2ccc([N+](=O)[O-])cc2)N(C(=O)OC(C)(C)C)C1O (configuration not stated)?
Inhibition (Staphylococcus aureus): 60.53%; Inhibition (Escherichia coli): -0.56%

With O=C(OCc1ccccc1)N1OC(O)C2CCCCC21 (configuration not stated) as the molecule, how does the Inhibition (Staphylococcus aureus) read?
Its Inhibition is 6.89%.

What about the Inhibition (Escherichia coli) of the same molecule?
Its Inhibition is -5.21%.

What does the source list for Cc1ccc(S(=O)(=O)N2CC(C)C(=O)N2S(=O)(=O)c2ccc(C)cc2)cc1 (configuration not stated)?
Inhibition (Staphylococcus aureus; 32 ug/mL): 12.43% and 4.65%; Inhibition (Escherichia coli; 32 ug/mL): -5.27% and -6.97%

For O=C1ON(C(=O)OCc2ccccc2)CC1Cc1ccccc1 (configuration not stated), which Inhibition (Staphylococcus aureus; 32 ug/mL) is on record?
Its Inhibition is 5.51% and 8.05%.

And the Inhibition (Escherichia coli; 32 ug/mL)?
Its Inhibition is -4.21% and -4.06%.

With CC1CN(S(=O)(=O)c2ccc([N+](=O)[O-])cc2)N(C(=O)OC(C)(C)C)C1=O (configuration not stated) as the molecule, how does the Inhibition (Staphylococcus aureus; 32 ug/mL) read?
The Inhibition was 12.53% and 22.23% and 12.31%.

And the Inhibition (Escherichia coli; 32 ug/mL)?
The Inhibition was -2.77% and -4.85% and -5.54%.

CC1CN(C(=O)OCc2ccccc2)OC1O (configuration not stated) was tested. Which Inhibition (Staphylococcus aureus) did it give?
The Inhibition was 2.79%.

What about the Inhibition (Escherichia coli) of the same molecule?
Its Inhibition is -4.78%.

Which results are given for Cc1ccc(S(=O)(=O)N2CC(Cc3ccccc3)C(=O)N2S(=O)(=O)c2ccc(C)cc2)cc1 (configuration not stated)?
Inhibition (Staphylococcus aureus; 32 ug/mL): -1.12% and 2.54%; Inhibition (Escherichia coli; 32 ug/mL): -8.26% and -4.89%

Which Inhibition (Staphylococcus aureus; 32 ug/mL) does the source give for CC(C)(C)OC(=O)N1C(O)C(Cc2ccccc2)CN1S(=O)(=O)c1ccc([N+](=O)[O-])cc1 (configuration not stated) here?
The Inhibition was 11.9% and 5.44% and 15.35%.

What about the Inhibition (Escherichia coli; 32 ug/mL) of the same molecule?
Its Inhibition is 1.32% and -2.18% and -0.91%.

For CC(C)(C)OC(=O)N1C(=O)C(Cc2ccccc2)CN1S(=O)(=O)c1ccc([N+](=O)[O-])cc1 (configuration not stated), which Inhibition (Staphylococcus aureus; 32 ug/mL) is on record?
Its Inhibition is 9.07% and 7.14% and -8.81%.

And the Inhibition (Escherichia coli; 32 ug/mL)?
The Inhibition was -5.13% and -6.6% and -4.72%.

CCCCCCCC1CN(S(=O)(=O)c2ccc(C)cc2)N(C(=O)OC(C)(C)C)C1O (configuration not stated) was tested. Which Inhibition (Staphylococcus aureus) did it give?
The Inhibition was 6.71%.

And the Inhibition (Escherichia coli)?
Its Inhibition is -7.16%.

With CC1CN(C(=O)OCc2ccccc2)OC1=O (configuration not stated) as the molecule, how does the Inhibition (Staphylococcus aureus; 32 ug/mL) read?
Its Inhibition is 5.54% and 4.49% and 4.77%.

And the Inhibition (Escherichia coli; 32 ug/mL)?
Its Inhibition is -4.89% and -2.17% and -2.01%.
